# Source: PubChem BioAssay
# A selection: hits, their analogues and other compounds. The true share with any hit is near 4.8%.
# DAX1 inh-1: DAX1 (NR0B1) inhibition, primary screen; HEK293T StAR-luciferase reporter, SF-1/DAX-1 repression relief; inhibition, % at 6.8 µM; 370,000 compounds, 1.1% hits; AID 652010;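 active = inhibition above the mean over all tested compounds plus 3 SD, cut at about 3.6% in these data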;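 also: 0% = DAX-1 cells with DMSO and 100% = cells lacking DAX-1 with DMSO; higher inhibition means more luminescence from relief of DAX-1 repression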
# hgDAF-12 ag: hgDAF-12 agonism, primary luciferase screen; HEK293 GAL4-hgDAF12 UAS-luciferase reporter, agonist luminescence; normalized to butyrate control; activation, % at 6.8 µM; 370,000 compounds, 1.8% hits; AID 687014;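 active = activation above a cutoff set at the mean of all screened compounds plus 3 SD, cut at about 10% in these data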;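 also: 0% = DMSO wells and 100% = sodium butyrate wells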
# ssDAF-12 act: S. stercoralis DAF-12 activation, primary screen; HEK293 ssDAF-12/GRIP1 lit1-tk-luc reporter, luminescence; % of 3 µM dafachronic acid response; activation, % at 6.8 µM; 370,000 compounds, 1% hits;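 active = activation above the mean over all tested compounds plus 3 SD, cut at about 0.9% in these data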;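 also: 0% = DMSO-only wells and 100% = 3 µM delta7-dafachronic acid wells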
# DAX1 inh-2: inhibitors of human orphan nuclear receptor DAX1 (NR0B1) | HEK293 Gal4-DAX1 luciferase reporter, luminescence | inhibition, % at 6.75 µM | 340,000 compounds, 0.99% hits;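 active = inhibition above the mean over all tested compounds plus 3 SD, cut at about 4.2% in these data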;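 also: 0% = DAX1-transfected cells with DMSO and 100% = empty-vector control cells with DMSO; inhibition shows as a rise in luminescence from relieved DAX1 repression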
# hcDAF-12 act: activates DAF-12 receptor from parasite H. contortus. activation, % at 6.8 µM. HEK293 hcDAF-12 lit1-tk-luc reporter, luminescence; 0% DMSO, 100% Δ7-dafachronic acid. 370,000 compounds, 1.4% hits;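 active = activation above the mean of all tested compounds plus 3 SD, cut at about 5.5% in these data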;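 also: 100% = response to 3 µM Δ7-dafachronic acid high control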
# NR1D1 modulator: modulates human Rev-erb alpha binding to DNA. AID 1259318. activity, % at 10 µM. Rev-erbα–FITC-DNA binding, fluorescence polarization, 90 min. 370,000 compounds, 0.79% hits. P20393;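 active = activity above about 14%, limit read from the data; passing the limit was not always enough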;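 also: 0% = DMSO wells with 35 nM protein and 100% = DMSO wells with 750 nM protein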
# Target sequence (P20393 whole entry, looked up): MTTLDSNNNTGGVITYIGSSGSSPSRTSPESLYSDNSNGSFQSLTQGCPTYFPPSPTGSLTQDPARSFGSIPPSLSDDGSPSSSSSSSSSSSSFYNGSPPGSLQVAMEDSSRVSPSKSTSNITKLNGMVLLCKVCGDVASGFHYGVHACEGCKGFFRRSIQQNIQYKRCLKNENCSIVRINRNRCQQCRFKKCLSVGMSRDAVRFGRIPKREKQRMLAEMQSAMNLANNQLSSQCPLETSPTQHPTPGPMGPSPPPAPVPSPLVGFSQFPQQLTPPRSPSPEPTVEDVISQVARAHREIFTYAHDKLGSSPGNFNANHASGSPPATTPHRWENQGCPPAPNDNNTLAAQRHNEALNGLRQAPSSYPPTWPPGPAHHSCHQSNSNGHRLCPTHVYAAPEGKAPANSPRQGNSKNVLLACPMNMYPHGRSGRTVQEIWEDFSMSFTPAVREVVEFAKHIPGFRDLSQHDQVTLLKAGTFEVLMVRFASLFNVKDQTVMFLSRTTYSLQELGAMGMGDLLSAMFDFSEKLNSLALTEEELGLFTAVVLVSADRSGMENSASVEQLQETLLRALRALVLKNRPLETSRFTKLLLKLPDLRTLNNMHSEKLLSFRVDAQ
# LXRb hcDAF ctr: LXR-beta agonism as hcDAF-12 counter-screen. 3,400 tested, under 10 active. activation, % at 6.8 µM. shares compounds with hcDAF-12 act. AID 743027. HEK293 Gal4-LXR tk-luc reporter, luminescence, 24 h; normalized: DMSO 0%, positive control 100%;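 active = mean percent activation of the reporter above a cutoff set as the average over tested compounds plus their standard deviation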
# hcDAF12 conf: confirmation of H. contortus DAF-12 agonists; 3,400 compounds, 61% hits; activation, % at 6.8 µM; shares compounds with hcDAF-12 act; HEK293 hcDAF-12 lit1-tk-luc reporter, luminescence; % of Δ7-dafachronic acid response;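 active = mean activation across triplicate tests above the threshold derived from the earlier primary screen, cut at about 5.5% in these data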;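 also: 0% = DMSO only wells and 100% = 3 µM Δ7-dafachronic acid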
# hgDAF12 ag: confirmation of H. glycines DAF-12 agonists | 3,300 compounds, 80% hits | activation, % at 6.8 µM | HEK293 GAL4-hgDAF12 luciferase reporter, agonist mode; percent of butyrate response | shares compounds with hgDAF-12 ag;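 active = mean activation over triplicate wells above the hit cutoff derived from the earlier primary screen, cut at about 11% in these data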;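 also: 0% = DMSO low control and 100% = 2 mM sodium butyrate high control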
# LXR ag 2: LXR-beta agonism as DAF-12 counter-screen. 3,300 tested, under 10 active. activation, % at 6.8 µM. shares compounds with hgDAF-12 ag. HEK293 Gal4-LXR luciferase reporter, 24 h;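 active = mean activation of the triplicate above a set limit carried over from the primary screen, none filed active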
# Numbers without * were called inactive; · = not tested or not shown.
SMILES,DAX1 inh-1,hgDAF-12 ag,ssDAF-12 act,DAX1 inh-2,hcDAF-12 act,NR1D1 modulator,LXRb hcDAF ctr,hcDAF12 conf,hgDAF12 ag,LXR ag 2
Cn1c(O)c(N=NC(=O)c2ccccc2O)c2ccccc21,3,22*,1.6*,1,11*,7,1,13*,17*,1
Cc1ccc(-c2cc3nc(-c4ccccc4)cc(N)n3n2)cc1,2,10,0,1,1,-2,·,·,·,·
Oc1ccc(-c2csc(Nc3ncccn3)n2)cc1,3,18*,0,1,7.0*,2,2,8.4*,10,1
CCc1sc(C(=O)Nc2nccs2)cc1C,2,19*,0.9*,2,6.7*,3,1,6.7*,21*,1
COC(=O)c1cn(-c2ccc(-c3noc4c3C(=O)N(CC(=O)N3CCOCC3)CC4)cc2)nn1,0,0,-2,·,2,-6,·,·,·,·
O=C(Nc1cc2ccccc2oc1=O)c1ccccc1,2,15*,0,·,11*,2,1,9.2*,5,1
Cc1ccc(-c2nc3ccc(Cl)cn3c2Cc2cccc(Cl)c2)cc1,4.1*,14*,0,·,6.6*,-3,1,3,8,0
Cc1ccsc1/C=C/c1ccc2cccc(O)c2n1,3,17*,1.8*,3,15*,13,2,14*,22*,1
O=S(=O)(c1cccs1)N1CCCc2nc(-c3ccc(F)cc3)ccc21,0,1,-1,·,-1,0,·,·,·,·
COc1ccc(NC(=S)Nc2cc(C)ccn2)c(OC)c1,3,14*,1.5*,3,14*,6,1,12*,19*,1
COC(=O)CSc1nnc(-c2n[nH]c3c2CCC3)n1N,0,0,-1,·,0,-1,·,·,·,·
COc1cc(C=NN2CCN(C(c3ccccc3)c3ccccc3)CC2)cc(OC)c1OC(C)=O,0,-1,-2,·,1,1,·,·,·,·
O=[N+]([O-])c1ccccc1-c1nc(-c2ccc(Br)o2)no1,4.5*,21*,2.8*,3,15*,-3,1,8.6*,18*,1
Cc1ccc2cc(NC(=O)c3cccc(F)c3)ccc2n1,3,15*,0,3,8.2*,-1,1,4,20*,1
Oc1[nH]c2ccccc2c1N=Nc1ccccc1F,2,16*,1,3,12*,0,1,14*,21*,1
O=C(Nc1ccccc1O)c1c(O)c2c([nH]c1=O)CCCC2,3,19*,1.5*,5.0*,8.0*,-2,1,6.9*,16*,1
COC(=O)C1=C(C)N(C)C(=NCc2ccc(OC)cc2)NC1c1cccc(C(F)(F)F)c1 (stereo not given),1,0,-1,·,-2,7,·,·,·,·
Cc1csc(NC(=O)c2ccc3ccccc3n2)n1,3,18*,4.1*,1,21*,2,2,16*,26*,1
Clc1ccc(-n2ncc3c(NCc4cccs4)ncnc32)cc1,1,3,-1,3,0,3,·,·,·,·
Cc1csc(NC(=O)c2cnc3ccccc3n2)n1,2,16*,2.1*,-1,15*,2,1,14*,18*,1
O=C(N[C@H](C(=O)N1CCC[C@H]1C(=O)NC1CCCC1)C1CCCCC1)c1ccc(Cl)c(Cl)c1,0,-1,-1,·,-1,1,·,·,·,·
COc1cc(/C=N/N(C)c2ccccc2)ccc1O,3,17*,0,3,7.5*,1,2,8.2*,18*,1
Cc1cc(NC(=O)COc2ccccc2C)no1,3,8,0,0,1,-2,·,·,·,·
Cc1ccc(-c2nc3cc(N)ccc3o2)cc1Br,1,15*,0,3,6.7*,2,2,8.0*,19*,1
COc1ccc(CNC(=O)c2cccc3c2C(=O)N(CC2CCCO2)C3)cc1 (stereo not given),0,-3,-1,-1,1,-4,·,·,·,·
SMILES,DAX1 inh-1,hgDAF-12 ag,ssDAF-12 act,DAX1 inh-2,hcDAF-12 act,NR1D1 modulator,LXRb hcDAF ctr,hcDAF12 conf,hgDAF12 ag,LXR ag 2
CCc1nc2nc(C)c(NS(=O)(=O)c3ccc(CC(C)C)cc3)c(=O)n2[nH]1,0,3,-1,-1,-2,-6,·,·,·,·
Cc1cc(C)cc(-c2c(C(=O)c3ccc(Br)cc3)[nH]c(N)c2C(=O)NCc2ccc(Cl)cc2)c1,·,0,-1,·,1,5,·,·,·,·
Clc1cccc(Cc2c(-c3cccc(Br)c3)nc3ccc(Br)cn23)c1,2,8,-1,·,1,20,·,·,·,·
Cc1ccc2oc(-c3ccccc3)c(C(=O)O)c(=O)c2c1,3,18*,0,2,6.7*,1,1,6.1*,18*,1
CC(C)C[C@@H]1COc2cc(Br)ccc2S(=O)(=O)N1Cc1cn(Cc2ccccc2)nn1,0,1,-1,·,-1,-7,·,·,·,·
Cc1ccc(C(=O)Nc2ccccc2Cl)cc1,3,13*,1.2*,7.1*,12*,2,2,7.3*,16*,1
CC(COc1ccccc1)CN1CCC(C(O)(c2ccccc2)c2ccccc2)CC1 (stereo not given),-1,-3,-2,·,-3,-4,·,·,·,·
COc1ccc(-c2nc(-c3ccccc3)c(-c3cccs3)[nH]2)cc1OC,-1,-3,-2,-1,-2,10,·,·,·,·
Clc1ccccc1-c1nnc(-c2cccs2)o1,2,20*,1.0*,9.4*,11*,-7,1,8.1*,24*,1
O/N=C/c1ccc(OCc2ccccc2F)c(Cl)c1,2,19*,0,2,6.7*,3,1,5,17*,1
O=C(O)c1cc(N/N=C/c2ccc(-c3ccccc3)cc2)ccc1Cl,2,24*,1.3*,3,11*,-5,2,12*,25*,1
O=[N+]([O-])c1ccc(C=CC=Cc2ccccc2)cc1,1,6,-1,4,1,-3,·,·,·,·
Cc1ccc(-c2nc(N/N=C/c3cccnc3)c3ccccc3n2)cc1,1,14*,2.9*,-2,13*,11,2,12*,21*,1
Cc1ccc(Nc2nc3ccccc3s2)c(C)c1,4,21*,1.2*,0,9.1*,-4,2,9.6*,22*,1
